# DNA Pol III inh – qHTS Assay for Inhibitors of DNA Polymerase III Holoenzyme System; reconstituted DNA polymerase III holoenzyme replication, biochemical; Potency, µM (series often up to 57.1 µM); hit rate 0.25% among 71,000; AID 603, 2007
#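 Reconstituted *E. coli* holoenzyme (0.35 nM Pol III, 1 nM beta, 154 nM SSB, 2 nM primase) was preincubated with compound for 15 min at RT. Synthesis on 1.4 nM ssM13Gori ran 35 min, then was stopped with PicoGreen/EDTA and read as dsDNA fluorescence.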
# UbGFP stabilizer – Ubiquitin-GFP Assay; Ubiquitin-GFP reporter cells, proteasome inhibition, GFP fluorescence; response scale: untreated = 0%, 10 µM MG-132 = 100%; Potency, µM (top dose mostly 45.9 µM), hits mostly activators; 67,000 tested, under 10 active; active = well fitted activation curve with a large enough effect, not every such curve was filed as active; inconclusive = small, poorly fitted or top-dose-only effect, or another doubt; inactive = no such curve, though single readings can be large or run the other way
#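 U2OS Ub(G76V)-GFP reporter; O/N plating, 0.5% FBS; cpd 46 uM–2.9 nM, 4 h, 37 °C; GFP+ cell count, 488/515 nm; norm. to basal vs 10 uM MG-132; CRC fit.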
# Tau fil binding – qHTS Assay for Tau Filament Binding; hit rate 2% among 71,000; recombinant tau filaments, thioflavin S fluorescence, 15 h; filaments grown with octadecylsulfate alongside compound; Microtubule-associated protein tau (Homo sapiens), P10636; AID 596, 2007; Potency, µM (series often up to 57.1 µM);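 note: actives lower thioflavin S fluorescence by blocking filaments or displacing dye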
#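 Quantitative HTS: thioflavine S signal from ODS-induced tau filaments, excited at 450 nm, emission 510 nm. Conditions: 1 uM tau, 30 uM ODS, 15 h at 37 C, pH 7.4.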
# GFP derepression – qHTS Assay for Epigenetic Modulators; hit rate 0.09% among 68,000; mouse C127i GFP locus derepression, cytometry, 30 h; Potency, µM (series often up to 46.1 µM); AID 597, 2007
#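 Locus derepression in mouse mammary C127i cells whose integrated CMV-GFP reporter is normally silent; GFP expression after 30 h compound treatment was quantified by counting fluorescent cells.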
# HBB splice mod – qHTS Assay for Modulators of Hemoglobin Beta Chain Splicing | HBB splicing reporter cell assay, activation; EGFP reporter with mutant IVS2-654 intron; response scale: normalised to 500 nM splice-correcting PNA | Potency, µM (doses to about 46.1 µM), hits mostly activators | hit rate 0.06% among 65,000
#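 Compounds were applied for 2 days to HeLa EGFP-654 cells, 500/well in Optimem with 2% FCS. The reporter's EGFP is disrupted by mis-splicing of beta-globin intron IVS2-654. Readout: summed well GFP fluorescence from 488 nm laser scanning; reference was 500 nM antisense […] 654 PNA.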
# 15-hLO inh – qHTS Assay for Inhibitors of 15-hLO (15-human lipoxygenase). Polyunsaturated fatty acid lipoxygenase ALOX15 (Homo sapiens), P16050. purified 15hLO-1, xylenol orange hydroperoxide absorbance. Potency, µM (doses to about 57.1 µM), most hits filed as inhibitors. hit rate 1.4% among 74,000. AID 887, 2007; note: nearly all actives have a fitted effect of over 55% in size
# Target sequence (P16050 whole entry, looked up): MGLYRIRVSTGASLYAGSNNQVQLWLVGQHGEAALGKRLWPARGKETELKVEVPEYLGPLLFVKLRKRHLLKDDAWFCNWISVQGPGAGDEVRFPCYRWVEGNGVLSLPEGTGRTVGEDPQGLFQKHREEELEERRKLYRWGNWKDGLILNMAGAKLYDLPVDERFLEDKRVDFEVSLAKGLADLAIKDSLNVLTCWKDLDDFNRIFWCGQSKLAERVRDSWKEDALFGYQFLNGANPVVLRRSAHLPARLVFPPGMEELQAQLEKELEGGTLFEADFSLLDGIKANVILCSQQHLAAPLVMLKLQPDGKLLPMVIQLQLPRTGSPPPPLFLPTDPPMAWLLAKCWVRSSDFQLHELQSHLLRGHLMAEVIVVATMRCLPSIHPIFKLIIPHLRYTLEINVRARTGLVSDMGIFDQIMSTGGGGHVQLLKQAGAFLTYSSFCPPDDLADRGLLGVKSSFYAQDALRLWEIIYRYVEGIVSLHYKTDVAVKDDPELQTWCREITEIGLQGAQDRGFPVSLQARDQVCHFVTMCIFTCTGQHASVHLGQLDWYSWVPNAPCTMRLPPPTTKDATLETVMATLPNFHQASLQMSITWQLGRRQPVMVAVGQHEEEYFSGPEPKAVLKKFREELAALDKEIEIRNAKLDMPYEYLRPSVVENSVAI
#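 40 nM 15hLO-1 + cpd, 15 min RT; start w/ 50 uM AA (final), 6 min RT; stop/detect w/ 200 uM XO + 300 uM Fe(II) in 50 mM H2SO4, 30 min; A573/A405. Buffer 25 mM Hepes pH 7.5, 0.01% Triton X-100. No-enzyme wells as negative control.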
# A number is an active result; – = inactive; ? = inconclusive; · = no result given; [ ] = remark or other dose. A selection: hits, their analogues and other compounds. The true share with any hit is near 3.2%. Unless noted, calls come from the whole dose curve; as a rule, active = well fitted curve in the direction sought with a large enough effect; inconclusive = small, poorly fitted or top-dose-only effect, or another doubt; inactive = no such curve, though single readings can be large; an effect the other way counts as inactive or inconclusive.
SMILES,DNA Pol III inh,UbGFP stabilizer,Tau fil binding,GFP derepression,HBB splice mod,15-hLO inh
CCCC/C=C/C(NC(=O)c1ccco1)c1ccccc1 (stereo unspecified),–,·,–,·,–,·
CC(C)[C@@H]1OC(=O)C=CC=CC=CC=CC=CC[C@@H](O)[C@H](C)[C@@H](O)C[C@H](O)C[C@H](O)C[C@H](O)C[C@H](O)C[C@H](O)C[C@H](O)C=C[C@@H]1C,–[11.4 µM],–[9.17 µM],–[11.4 µM],–[9.22 µM],–[9.22 µM],·
Nc1c(S(=O)(=O)c2cccc(Cl)c2)c2nc3ccccc3nc2n1/N=C/c1ccc(O)c(O)c1,–,–,?,–,–,16µM
Brc1ccc2c(c1)c1nc3ccccc3nc1n2CCN1CCOCC1,–,–,15.8µM,–,–,31.6µM
Nc1c(Cl)cc(Cl)cc1Cl,–,·,–,·,–,–
Cc1[nH]c2ccccc2c1Cc1nnc(SCC(=O)NCc2ccco2)o1,–,–,–,–,–,13µM
CCOc1ccccc1CNC(=O)c1cc2occc2n1C,–,–,–,–,–,20µM
CCOC(=O)C1=C(C)NC(C)=C(C(=O)OC)[C@@H]1c1cccc(Cl)c1Cl,–,–,–,–,–,–
O=C(Nc1cnn(C23CC4CC(CC(C4)C2)C3)c1)c1cnn2c(C(F)(F)F)cc(-c3ccco3)nc12,–,–,2µM,–,–,–
CN1CCN(c2ccc3nc(-c4ccc5nc(-c6ccc(O)cc6)[nH]c5c4)[nH]c3c2)CC1,2µM,–[9.17 µM],–[11.4 µM],–[9.22 µM],–[9.22 µM],–[11.4 µM]
O=C(O)C[C@H](S)C(=O)O,–[11.4 µM],–[9.17 µM],–[11.4 µM],–[9.22 µM],–[9.22 µM],–[11.4 µM]
Cc1cc(C)n2nc(C(=O)Nc3ccccc3N3CCOCC3)nc2n1,–,–,–,–,–,–
Nc1cccc(C(F)(F)F)c1,–,·,–,·,–,–
CCn1c2ccccc2c2nc3cc(S(=O)(=O)N4CCOCC4)ccc3nc21,–,–,25.1µM,–,–,?
CC(C)(CCc1nc2ccccc2[nH]1)C(=O)O,–[11.4 µM],–[9.17 µM],–[11.4 µM],–[9.22 µM],–[9.22 µM],–[11.4 µM]
CCCCCCCCCCCCC/C=C\[C@H](O)[C@H](N)CO,–,–,–,–,–,·
C[C@@]12CC[C@@H]3[C@@H](CC[C@H]4C[C@@H](O)CC[C@]43C)[C@H]1CC[C@@H]2c1cc(C(F)(F)F)n[nH]1,–[11.4 µM],–[9.17 µM],–[11.4 µM],–[9.22 µM],–[9.22 µM],?
CCOCCOC(=O)c1cccc(NC(=O)OCC)c1,–,–,–,–,–[9.22 µM],–
O=C(Nc1nc(-c2ccc(S(=O)(=O)N3CCCC3)cc2)cs1)c1ccco1,–,–,–,–,–,–
O=Nc1ccc(NO)cc1,–,·,–,·,–,–
CC(C)COC(=O)C(C#N)c1nc2ccccc2nc1N1CCN(Cc2ccc3c(c2)OCO3)CC1 (stereo unspecified),–,–,2µM,–,–[1.84 µM],–
O=C(O)c1ccc(/C=N\N=C2c3ccccc3-c3ccccc32)cc1,–[11.4 µM],–[9.17 µM],–[11.4 µM],–[9.22 µM],–[9.22 µM],–[11.4 µM]
Cc1ccc(C)n1-c1ccc(N2CCOCC2)cc1,–,–,25µM,–,–,2.5µM
NC(=O)C/C=C\CC(N)=O,–[11.4 µM],–[9.17 µM],–[11.4 µM],–[9.22 µM],–[9.22 µM],–[11.4 µM]
CCOc1ccc2c(c1)c1nnc(SCC3CCCO3)nc1n2C (stereo unspecified),–,–,31.6µM,–,·,–
SMILES,DNA Pol III inh,UbGFP stabilizer,Tau fil binding,GFP derepression,HBB splice mod,15-hLO inh
CCN(Cc1cc2ccccc2[nH]c1=O)S(=O)(=O)c1ccccc1,–,–,12.6µM,–,–,?
Cc1ccc2nc(Nc3ccc4[nH]c(=O)[nH]c4c3)c(-n3nc(C)cc3C)nc2c1,–,–,0.631µM,–,–,–
C[C@H](Oc1ccc(Oc2cnc3ccc(Cl)cc3n2)cc1)C(=O)O,–[11.4 µM],–[9.17 µM],–[11.4 µM],–[9.22 µM],–[9.22 µM],?
c1ccc(C2=NN[C@@H]3c4ccccc4-c4ccccc4N3C2)cc1,–[11.4 µM],–[9.17 µM],3.98µM,–[9.22 µM],–[9.22 µM],?
Cc1ccc(-n2nc(C)c3c2OC(N)=C(C#N)C3c2ccoc2)cc1 (stereo unspecified),–,–,31.6µM,–,·,–
O=C(Nc1cnn(Cc2ccccc2)c1)c1cc2nc(-c3ccco3)cc(C(F)(F)F)n2n1,–,–,–,–,·,–
CCN1CC2=C(OC(N)=C(C#N)C2c2cccs2)/C(=C/c2cccs2)C1 (stereo unspecified),–,–,?,–,·,–
